# Assay results published in paper PMC7862700, “An all-to-all approach to the identification of sequence-specific readers for epigenetic DNA modifications on cytosine”.
# Legend:
# Assay in all cases: DAPPL (digital affinity profiling via proximity ligation, sequencing); 10 mM Tris-HCl pH 7.5, 50 mM NaCl, 1 mM DTT, 4% glycerol, room temperature, 30 min; GST-TFs on glutathione beads, 16-mer random dsDNA library, 0.1% formaldehyde crosslink after washing; high values mean tight binding
# FEV = biological target: T1, FEV (Homo sapiens, UniProt Q99581 1-238); settings: protein: recombinant; tags: N-terminal GST; dsDNA, one strand shown
# T1 sequence: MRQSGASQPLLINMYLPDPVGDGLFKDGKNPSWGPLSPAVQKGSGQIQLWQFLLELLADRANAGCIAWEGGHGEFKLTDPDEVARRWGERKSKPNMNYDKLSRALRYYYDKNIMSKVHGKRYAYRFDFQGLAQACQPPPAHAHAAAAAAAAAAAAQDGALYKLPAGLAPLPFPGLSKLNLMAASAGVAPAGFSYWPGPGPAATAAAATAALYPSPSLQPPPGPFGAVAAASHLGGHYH
# Procedure, shortened: (§1)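 Binding signal is each hexamer's read frequency for a factor divided by its frequency in the tag-only sample. The factors were GST-fused human transcription factors from yeast, captured on glutathione beads, DNA-barcoded and pooled with that sample. Pools were incubated with 200 nmole of a random double-stranded 16-mer DNA library in Tris/NaCl/DTT/glycerol buffer at room temperature for 30 min, then washed, crosslinked with 0.1% formaldehyde, proximity-ligated with BsaI/T4 ligase (1 h, 37 °C), PCR-amplified and sequenced on an Illumina NextSeq500.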
# ETV5 = ETV5 (Homo sapiens, UniProt P41161 1-510); settings: protein: recombinant; tags: N-terminal GST; dsDNA, one strand shown
# Procedure, shortened: as §1
# HSF1 = HSF1 (Homo sapiens, UniProt Q00613 1-529); settings: protein: recombinant; tags: N-terminal GST; chain copies: 3; dsDNA, one strand shown
# Procedure, shortened: as §1
# SPIC = biological target: T2, SPIC (Homo sapiens, UniProt Q8N5J4 1-248); settings: protein: recombinant; tags: N-terminal GST; dsDNA, one strand shown
# T2 sequence: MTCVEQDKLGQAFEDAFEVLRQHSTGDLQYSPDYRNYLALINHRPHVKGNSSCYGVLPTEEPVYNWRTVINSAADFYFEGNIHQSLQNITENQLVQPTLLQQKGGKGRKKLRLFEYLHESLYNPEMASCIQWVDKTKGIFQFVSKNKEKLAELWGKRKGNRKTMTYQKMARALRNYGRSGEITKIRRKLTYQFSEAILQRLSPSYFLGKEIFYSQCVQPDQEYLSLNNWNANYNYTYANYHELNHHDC
# Procedure, shortened: as §1
# ELF4 = ELF4 (Homo sapiens, UniProt Q99607 1-663); settings: protein: recombinant; tags: N-terminal GST; dsDNA, one strand shown
# Procedure, shortened: as §1
# ELK4 = biological target: T3, ELK4 (Homo sapiens, UniProt P28324-2 1-405); settings: protein: recombinant; tags: N-terminal GST; dsDNA, one strand shown
# T3 sequence: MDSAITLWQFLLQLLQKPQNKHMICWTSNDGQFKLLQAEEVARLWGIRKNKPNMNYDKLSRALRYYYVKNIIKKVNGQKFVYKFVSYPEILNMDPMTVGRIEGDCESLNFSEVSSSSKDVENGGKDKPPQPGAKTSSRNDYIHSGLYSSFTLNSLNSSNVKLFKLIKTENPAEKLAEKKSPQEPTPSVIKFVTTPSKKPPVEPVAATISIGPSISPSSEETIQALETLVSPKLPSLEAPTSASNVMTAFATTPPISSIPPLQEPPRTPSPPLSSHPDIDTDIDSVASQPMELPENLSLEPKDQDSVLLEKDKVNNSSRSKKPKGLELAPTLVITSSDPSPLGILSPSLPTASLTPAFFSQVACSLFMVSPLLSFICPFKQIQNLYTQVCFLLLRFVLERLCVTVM
# Procedure, shortened: as §1
# ETV2 = biological target: T4, ETV2 (Homo sapiens, UniProt O00321 1-342); settings: protein: recombinant; tags: N-terminal GST; dsDNA, one strand shown
# T4 sequence: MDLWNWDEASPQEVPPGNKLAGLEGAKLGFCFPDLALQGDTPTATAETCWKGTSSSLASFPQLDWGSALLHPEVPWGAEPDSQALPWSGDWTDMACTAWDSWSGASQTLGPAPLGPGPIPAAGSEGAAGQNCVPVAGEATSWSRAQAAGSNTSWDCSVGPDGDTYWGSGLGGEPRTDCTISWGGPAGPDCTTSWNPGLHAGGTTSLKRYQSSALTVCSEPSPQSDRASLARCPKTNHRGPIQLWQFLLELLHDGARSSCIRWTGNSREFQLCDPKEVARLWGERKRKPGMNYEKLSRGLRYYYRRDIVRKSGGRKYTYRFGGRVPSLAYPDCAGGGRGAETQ
# Procedure, shortened: as §1
# ELF3 = biological target: T5, ELF3 (Homo sapiens, UniProt P78545 1-371); settings: protein: recombinant; tags: N-terminal GST; dsDNA, one strand shown
# T5 sequence: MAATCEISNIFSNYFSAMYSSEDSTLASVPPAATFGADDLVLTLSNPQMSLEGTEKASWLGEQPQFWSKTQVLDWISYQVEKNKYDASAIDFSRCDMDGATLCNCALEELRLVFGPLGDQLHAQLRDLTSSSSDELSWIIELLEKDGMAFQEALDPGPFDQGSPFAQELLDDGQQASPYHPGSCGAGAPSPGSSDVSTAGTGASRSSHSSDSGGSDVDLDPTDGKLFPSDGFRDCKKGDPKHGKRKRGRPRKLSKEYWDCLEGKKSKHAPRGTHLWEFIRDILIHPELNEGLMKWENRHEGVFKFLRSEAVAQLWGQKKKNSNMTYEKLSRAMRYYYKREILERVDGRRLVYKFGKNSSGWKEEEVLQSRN
# Procedure, shortened: as §1
# CRX = CRX (Homo sapiens, UniProt O43186 1-299); settings: protein: recombinant; tags: N-terminal GST; dsDNA, one strand shown
# Procedure, shortened: as §1
# ETV1 = ETV1 (Homo sapiens, UniProt P50549 1-477); settings: protein: recombinant; tags: N-terminal GST; dsDNA, one strand shown
# Procedure, shortened: as §1
# ERF = biological target: T6, ERF (Homo sapiens, UniProt P50548 1-548); settings: protein: recombinant; tags: N-terminal GST; dsDNA, one strand shown
# T6 sequence: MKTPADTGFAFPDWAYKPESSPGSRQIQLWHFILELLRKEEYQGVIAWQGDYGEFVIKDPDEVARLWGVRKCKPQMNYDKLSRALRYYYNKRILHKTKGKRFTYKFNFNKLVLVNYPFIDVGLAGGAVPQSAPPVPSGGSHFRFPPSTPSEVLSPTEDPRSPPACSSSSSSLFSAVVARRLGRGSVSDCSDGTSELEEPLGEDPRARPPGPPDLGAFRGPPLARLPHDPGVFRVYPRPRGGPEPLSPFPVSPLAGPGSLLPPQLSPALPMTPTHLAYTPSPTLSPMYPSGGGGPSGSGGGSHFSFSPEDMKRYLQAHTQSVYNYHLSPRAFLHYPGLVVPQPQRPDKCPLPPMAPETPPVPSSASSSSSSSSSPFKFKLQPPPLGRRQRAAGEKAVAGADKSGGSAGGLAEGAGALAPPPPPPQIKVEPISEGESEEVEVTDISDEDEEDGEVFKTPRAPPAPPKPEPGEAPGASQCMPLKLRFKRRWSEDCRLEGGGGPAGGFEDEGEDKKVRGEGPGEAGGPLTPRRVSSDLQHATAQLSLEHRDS
# Procedure, shortened: as §1
# ETV3L = biological target: T7, ETV3L (Homo sapiens, UniProt Q6ZN32 1-361); settings: protein: recombinant; tags: N-terminal GST; dsDNA, one strand shown
# T7 sequence: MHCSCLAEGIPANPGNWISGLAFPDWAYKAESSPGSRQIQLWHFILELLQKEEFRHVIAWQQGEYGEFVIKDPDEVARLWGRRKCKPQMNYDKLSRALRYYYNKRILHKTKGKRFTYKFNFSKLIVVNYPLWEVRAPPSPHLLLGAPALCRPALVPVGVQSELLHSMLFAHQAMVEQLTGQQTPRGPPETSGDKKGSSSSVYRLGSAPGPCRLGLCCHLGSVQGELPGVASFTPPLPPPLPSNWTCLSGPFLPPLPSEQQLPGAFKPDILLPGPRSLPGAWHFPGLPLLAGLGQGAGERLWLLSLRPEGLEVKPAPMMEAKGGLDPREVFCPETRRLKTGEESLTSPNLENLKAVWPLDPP
# Procedure, shortened: as §1
# ETS2 = biological target: T8, ETS2 (Homo sapiens, UniProt P15036 1-469); settings: protein: recombinant; tags: N-terminal GST; dsDNA, one strand shown
# T8 sequence: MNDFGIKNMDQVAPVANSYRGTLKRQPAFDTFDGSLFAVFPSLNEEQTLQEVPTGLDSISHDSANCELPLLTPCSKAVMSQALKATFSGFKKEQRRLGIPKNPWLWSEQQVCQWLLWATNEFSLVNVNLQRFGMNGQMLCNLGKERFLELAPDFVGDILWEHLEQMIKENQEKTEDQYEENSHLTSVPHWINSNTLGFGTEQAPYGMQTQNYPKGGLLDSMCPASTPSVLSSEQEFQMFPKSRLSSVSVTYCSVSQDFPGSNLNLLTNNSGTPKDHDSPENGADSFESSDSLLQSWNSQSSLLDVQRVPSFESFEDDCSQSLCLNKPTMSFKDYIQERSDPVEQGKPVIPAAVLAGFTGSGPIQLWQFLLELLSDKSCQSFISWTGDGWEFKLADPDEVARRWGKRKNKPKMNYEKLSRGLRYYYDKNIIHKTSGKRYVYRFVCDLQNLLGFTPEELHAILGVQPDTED
# Procedure, shortened: as §1
# SPDEF = biological target: T9, SPDEF (Homo sapiens, UniProt O95238 1-335); settings: protein: recombinant; tags: N-terminal GST; dsDNA, one strand shown
# T9 sequence: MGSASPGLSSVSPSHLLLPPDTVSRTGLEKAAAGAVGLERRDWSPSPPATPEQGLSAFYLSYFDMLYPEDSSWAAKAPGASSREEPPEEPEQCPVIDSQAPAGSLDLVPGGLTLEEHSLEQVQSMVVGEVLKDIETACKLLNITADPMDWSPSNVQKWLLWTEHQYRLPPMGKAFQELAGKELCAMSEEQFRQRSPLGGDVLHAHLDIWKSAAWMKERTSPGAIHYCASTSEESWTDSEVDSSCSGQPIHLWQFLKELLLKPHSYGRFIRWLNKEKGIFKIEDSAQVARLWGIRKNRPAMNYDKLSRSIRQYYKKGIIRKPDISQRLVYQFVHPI
# Procedure, shortened: as §1
# ETV7 = biological target: T10, ETV7 (Homo sapiens, UniProt Q9Y603 1-341); settings: protein: recombinant; tags: N-terminal GST; dsDNA, one strand shown
# T10 sequence: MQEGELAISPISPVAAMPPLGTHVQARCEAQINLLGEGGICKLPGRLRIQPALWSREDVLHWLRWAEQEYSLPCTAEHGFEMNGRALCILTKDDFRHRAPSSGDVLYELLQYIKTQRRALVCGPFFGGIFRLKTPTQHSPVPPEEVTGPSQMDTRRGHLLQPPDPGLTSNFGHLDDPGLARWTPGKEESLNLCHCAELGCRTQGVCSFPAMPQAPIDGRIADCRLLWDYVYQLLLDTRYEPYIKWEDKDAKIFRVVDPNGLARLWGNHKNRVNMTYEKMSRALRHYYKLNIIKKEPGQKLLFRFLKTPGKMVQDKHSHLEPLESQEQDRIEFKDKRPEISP
# Procedure, shortened: as §1
# ELF5 = biological target: T11, ELF5 (Homo sapiens, UniProt Q9UKW6-2 1-255); settings: protein: recombinant; tags: N-terminal GST; dsDNA, one strand shown
# T11 sequence: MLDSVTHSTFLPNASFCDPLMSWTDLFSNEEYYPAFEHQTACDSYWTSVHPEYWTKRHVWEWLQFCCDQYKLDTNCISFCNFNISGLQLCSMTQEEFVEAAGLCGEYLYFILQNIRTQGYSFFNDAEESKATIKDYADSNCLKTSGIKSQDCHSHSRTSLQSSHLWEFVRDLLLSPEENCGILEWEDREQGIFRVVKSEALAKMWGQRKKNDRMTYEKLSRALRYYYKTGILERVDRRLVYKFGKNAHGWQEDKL
# Procedure, shortened: as §1
# ETV3 = biological target: T12, ETV3 (Homo sapiens, UniProt P41162-2 1-143); settings: protein: recombinant; tags: N-terminal GST; dsDNA, one strand shown
# T12 sequence: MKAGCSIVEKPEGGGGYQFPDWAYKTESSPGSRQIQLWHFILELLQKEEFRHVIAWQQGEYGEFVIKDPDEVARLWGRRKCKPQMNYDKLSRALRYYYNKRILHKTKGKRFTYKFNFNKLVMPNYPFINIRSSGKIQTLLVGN
# Procedure, shortened: as §1
# ETV6 = ETV6 (Homo sapiens, UniProt P41212 1-452); settings: protein: recombinant; tags: N-terminal GST; dsDNA, one strand shown
# Procedure, shortened: as §1
# Chain of ETV1 (P50549 whole entry): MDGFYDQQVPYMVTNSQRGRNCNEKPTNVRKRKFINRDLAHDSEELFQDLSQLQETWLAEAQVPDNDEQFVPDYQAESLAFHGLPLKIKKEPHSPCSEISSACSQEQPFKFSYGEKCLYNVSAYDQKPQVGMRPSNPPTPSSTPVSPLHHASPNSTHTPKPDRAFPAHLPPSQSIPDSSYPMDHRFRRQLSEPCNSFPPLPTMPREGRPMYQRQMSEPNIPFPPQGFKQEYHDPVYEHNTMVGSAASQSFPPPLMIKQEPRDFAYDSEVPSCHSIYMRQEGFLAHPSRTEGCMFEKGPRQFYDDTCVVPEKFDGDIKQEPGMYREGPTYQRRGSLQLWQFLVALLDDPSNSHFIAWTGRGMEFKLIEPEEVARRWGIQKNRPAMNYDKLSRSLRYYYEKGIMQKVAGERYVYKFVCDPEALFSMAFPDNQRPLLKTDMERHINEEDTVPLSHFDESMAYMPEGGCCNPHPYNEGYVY
# Chain of ETV5 (P41161 whole entry): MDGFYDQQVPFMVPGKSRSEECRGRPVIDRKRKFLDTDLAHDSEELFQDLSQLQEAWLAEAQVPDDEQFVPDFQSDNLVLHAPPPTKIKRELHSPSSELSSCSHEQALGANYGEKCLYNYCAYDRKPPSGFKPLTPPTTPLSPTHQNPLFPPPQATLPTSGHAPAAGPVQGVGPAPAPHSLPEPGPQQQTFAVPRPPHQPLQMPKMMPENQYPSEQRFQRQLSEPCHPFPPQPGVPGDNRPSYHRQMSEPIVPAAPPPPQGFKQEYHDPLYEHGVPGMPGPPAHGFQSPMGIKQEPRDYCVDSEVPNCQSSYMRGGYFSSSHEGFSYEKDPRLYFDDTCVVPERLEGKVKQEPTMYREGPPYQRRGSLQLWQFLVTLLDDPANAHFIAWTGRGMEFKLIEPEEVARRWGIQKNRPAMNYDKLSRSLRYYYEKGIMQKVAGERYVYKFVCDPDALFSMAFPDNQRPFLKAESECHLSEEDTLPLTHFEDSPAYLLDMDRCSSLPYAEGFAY
# Chain of HSF1 (Q00613 whole entry): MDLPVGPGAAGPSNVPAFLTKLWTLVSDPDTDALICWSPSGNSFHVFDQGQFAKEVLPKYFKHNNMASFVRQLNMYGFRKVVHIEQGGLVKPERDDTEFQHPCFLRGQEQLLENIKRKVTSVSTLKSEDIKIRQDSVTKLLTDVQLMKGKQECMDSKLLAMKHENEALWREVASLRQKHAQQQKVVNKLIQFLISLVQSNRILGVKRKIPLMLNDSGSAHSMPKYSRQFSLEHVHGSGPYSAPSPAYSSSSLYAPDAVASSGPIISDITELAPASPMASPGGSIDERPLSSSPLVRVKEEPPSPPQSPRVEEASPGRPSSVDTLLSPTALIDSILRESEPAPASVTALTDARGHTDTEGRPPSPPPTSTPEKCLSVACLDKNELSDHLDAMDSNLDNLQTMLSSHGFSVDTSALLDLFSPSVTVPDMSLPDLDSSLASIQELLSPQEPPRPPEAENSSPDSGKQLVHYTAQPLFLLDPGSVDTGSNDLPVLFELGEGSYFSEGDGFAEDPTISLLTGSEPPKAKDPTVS
# Chain of ELF4 (Q99607 whole entry): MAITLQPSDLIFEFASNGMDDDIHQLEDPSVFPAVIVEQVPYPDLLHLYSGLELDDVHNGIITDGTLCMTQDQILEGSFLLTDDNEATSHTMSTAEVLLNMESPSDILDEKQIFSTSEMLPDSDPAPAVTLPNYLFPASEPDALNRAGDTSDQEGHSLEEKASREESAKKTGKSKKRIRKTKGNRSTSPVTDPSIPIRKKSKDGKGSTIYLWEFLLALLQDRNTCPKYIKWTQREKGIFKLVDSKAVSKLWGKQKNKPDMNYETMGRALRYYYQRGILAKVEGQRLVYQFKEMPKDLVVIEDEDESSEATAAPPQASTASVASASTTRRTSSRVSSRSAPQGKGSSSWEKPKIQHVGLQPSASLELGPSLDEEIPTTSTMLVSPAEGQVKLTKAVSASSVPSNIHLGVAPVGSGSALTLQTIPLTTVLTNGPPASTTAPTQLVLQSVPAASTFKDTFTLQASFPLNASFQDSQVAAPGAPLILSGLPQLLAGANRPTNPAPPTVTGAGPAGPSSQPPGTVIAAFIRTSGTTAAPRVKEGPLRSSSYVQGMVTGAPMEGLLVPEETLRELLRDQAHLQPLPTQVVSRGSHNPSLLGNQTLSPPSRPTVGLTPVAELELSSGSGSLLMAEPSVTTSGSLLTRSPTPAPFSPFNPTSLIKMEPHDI
# Chain of ETV6 (P41212 whole entry): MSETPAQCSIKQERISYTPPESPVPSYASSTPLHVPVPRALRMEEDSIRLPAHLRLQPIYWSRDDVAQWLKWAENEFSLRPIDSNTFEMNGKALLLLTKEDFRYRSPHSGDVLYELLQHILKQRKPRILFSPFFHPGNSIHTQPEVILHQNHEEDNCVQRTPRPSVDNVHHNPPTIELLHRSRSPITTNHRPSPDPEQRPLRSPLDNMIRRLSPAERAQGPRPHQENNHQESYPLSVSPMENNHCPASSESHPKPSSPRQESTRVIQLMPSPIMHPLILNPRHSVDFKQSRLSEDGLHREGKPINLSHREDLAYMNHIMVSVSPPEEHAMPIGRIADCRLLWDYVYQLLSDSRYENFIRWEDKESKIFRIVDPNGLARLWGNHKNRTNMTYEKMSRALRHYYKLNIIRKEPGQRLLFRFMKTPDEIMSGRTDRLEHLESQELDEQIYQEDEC
# Chain of CRX (O43186 whole entry): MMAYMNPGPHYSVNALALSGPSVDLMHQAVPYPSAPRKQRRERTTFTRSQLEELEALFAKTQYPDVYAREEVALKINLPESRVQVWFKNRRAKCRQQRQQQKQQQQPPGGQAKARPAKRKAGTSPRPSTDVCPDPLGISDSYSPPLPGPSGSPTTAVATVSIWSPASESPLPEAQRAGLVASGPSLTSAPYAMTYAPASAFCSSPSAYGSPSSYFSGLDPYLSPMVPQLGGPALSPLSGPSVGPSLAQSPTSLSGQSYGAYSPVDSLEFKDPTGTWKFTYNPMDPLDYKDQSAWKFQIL
sequence,measurement,setting,value
TATGAT,binding signal,FEV,"1.16 fold enrichment (6-mer frequency, TF over GST control)"
same,binding signal,ETV5,"1.24 fold enrichment (6-mer frequency, TF over GST control)"
same,binding signal,HSF1,"1.31 fold enrichment (6-mer frequency, TF over GST control)"
same,binding signal,SPIC,"1.29 fold enrichment (6-mer frequency, TF over GST control)"
same,binding signal,ELF4,"1.12 fold enrichment (6-mer frequency, TF over GST control)"
same,binding signal,ELK4,"1.25 fold enrichment (6-mer frequency, TF over GST control)"
same,binding signal,ETV2,"1.27 fold enrichment (6-mer frequency, TF over GST control)"
same,binding signal,ELF3,"1.09 fold enrichment (6-mer frequency, TF over GST control)"
same,binding signal,CRX,"1.5 fold enrichment (6-mer frequency, TF over GST control)"
same,binding signal,ETV1,"1.17 fold enrichment (6-mer frequency, TF over GST control)"
same,binding signal,ERF,"1.22 fold enrichment (6-mer frequency, TF over GST control)"
same,binding signal,ETV3L,"1.18 fold enrichment (6-mer frequency, TF over GST control)"
same,binding signal,ETS2,"1.17 fold enrichment (6-mer frequency, TF over GST control)"
same,binding signal,SPDEF,"1.23 fold enrichment (6-mer frequency, TF over GST control)"
same,binding signal,ETV7,"1.25 fold enrichment (6-mer frequency, TF over GST control)"
same,binding signal,ELF5,"1.26 fold enrichment (6-mer frequency, TF over GST control)"
same,binding signal,ETV3,"1.26 fold enrichment (6-mer frequency, TF over GST control)"
same,binding signal,ETV6,"1.17 fold enrichment (6-mer frequency, TF over GST control)"
